23 compounds from PubChem BioAssay (Tox21) can be followed below.

Assay [1] relates to thyroid hormone receptor (rat, GH3 cells). In words: qHTS assay to identify small molecule agonists of the thyroid receptor (TR) signaling pathway (AID 743066; calls by dose curve; further: potency means the concentration at half of the fitted maximal effect). On the technique in general: Quantitative high-throughput screening tests each substance at several concentrations.
The target of assay [2] is Estrogen receptor (Homo sapiens) (UniProt P03372). In words: qHTS assay to identify small molecule antagonists of the estrogen receptor alpha (ER-alpha) signaling pathway (AID 743069; active means well fitted curve in the direction sought with a large enough effect in the signal ratio in the repeat runs, not every such curve was filed as active; inconclusive means weak or mixed curves, or effect the other way; inactive means no such curve, though single readings can be large or run the other way; the % refers to the signal ratio; further: potency means the concentration at half of the fitted maximal effect). The procedure, abridged:
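In this cell-based reporter format, GripTite HEK293 cells harbouring ER-alpha-UAS-bla were grown overnight with 2% charcoal-stripped FBS, dosed with DMSO-dissolved compounds, then challenged with 17beta-estradiol. After 18 hr at 37C, beta-lactamase activity was detected by FRET fluorescence.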

A short description of assay [3]: qHTS assay to identify small molecule antagonists of the estrogen receptor alpha (ER-alpha) signaling pathway - cell viability counter screen (AID 743074; calls by dose curve; further: nearly all actives have a fitted effect of over 45% in size).
Assay [4] concerns the target Estrogen receptor (Homo sapiens) (UniProt P03372). In words: qHTS assay to identify small molecule agonists of the estrogen receptor alpha (ER-alpha) signaling pathway (AID 743075; calls by dose curve; further: potency means the concentration at half of the fitted maximal effect).
For assay [5] the target is unchanged. In words: qHTS assay to identify small molecule agonists of the estrogen receptor alpha (ER-alpha) signaling pathway using the BG1 cell line (AID 743079). Further: nearly all actives have a fitted effect of over 20% in size. Further: potency means the concentration at half of the fitted maximal effect.
The nature of assay [6]: qHTS assay to identify small molecule antagonists of the estrogen receptor alpha (ER-alpha) signaling pathway using the BG1 cell line - cell viability counter screen (AID 743081).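 Further: compound given together with 17beta-estradiol as the ER stimulus; series mostly up to about 70 µM; nearly all actives have a fitted effect of over 45% in size.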
Another assay addresses Aromatase (Homo sapiens) (UniProt P11511). Description: qHTS assay to identify aromatase inhibitors (AID 743083). Further: nearly all actives have a fitted effect of over 55% in size. Further: potency means the concentration at half of the fitted maximal effect.
The nature of assay [7]: qHTS assay to identify aromatase inhibitors - cell viability counter screen (AID 743084).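 Further: cells stimulated with testosterone during compound exposure; nearly all actives have a fitted effect of over 55% in size.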 Further: potency means the concentration at half of the fitted maximal effect.
For assay [8], the target named is Aryl hydrocarbon receptor (Homo sapiens) (UniProt P35869). In words: qHTS assay to identify small molecule that activate the aryl hydrocarbon receptor (AhR) signaling pathway (AID 743085). Further: nearly all actives have a fitted effect of over 15% in size. Further: potency means the concentration at half of the fitted maximal effect. The procedure, abridged:
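Measured in HG2L7.5c1 cells: CellTiter-Fluor signal (30 min incubation, 37C) for viability, then luciferase luminescence (30 min, room temperature). Compound contact time was 24 h at 37C, following a 5 h pre-incubation.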

The nature of assay [9]: qHTS assay to identify small molecule antagonists of the estrogen receptor alpha (ER-alpha) signaling pathway using the BG1 cell line (AID 743080; calls by dose curve;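 further: BG1 cells stimulated with 17beta-estradiol alongside compound; series mostly up to about 70 µM; nearly all actives have a fitted effect of over 25% in size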). An outline of the steps: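 Luminescence from a 4×ERE-luciferase reporter in BG1-Luc-4E2 cells served as read-out. Cells, pre-cultured 5 days in stripped-serum phenol-red-free medium, were exposed to compound with 17beta-estradiol co-stimulation for 21.5 h at 37 C.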

Values joined by “and” are separate entries in the source; they are usually repeats but may differ in a detail not shown here. Identical values can stand only once. Where a structure was tested more than once in an assay, its records may differ in their call. Active and inactive are the calls of the source. Unless noted, the call rests on the fitted dose curve; in most records, active means well fitted curve in the direction sought with a large enough effect in the repeat runs; inconclusive means weak or mixed curves; inactive means no such curve, though single readings can be large; an effect the other way counts as inactive or inconclusive.

Chain of Aryl hydrocarbon receptor (Homo sapiens) (P35869 whole entry, looked up): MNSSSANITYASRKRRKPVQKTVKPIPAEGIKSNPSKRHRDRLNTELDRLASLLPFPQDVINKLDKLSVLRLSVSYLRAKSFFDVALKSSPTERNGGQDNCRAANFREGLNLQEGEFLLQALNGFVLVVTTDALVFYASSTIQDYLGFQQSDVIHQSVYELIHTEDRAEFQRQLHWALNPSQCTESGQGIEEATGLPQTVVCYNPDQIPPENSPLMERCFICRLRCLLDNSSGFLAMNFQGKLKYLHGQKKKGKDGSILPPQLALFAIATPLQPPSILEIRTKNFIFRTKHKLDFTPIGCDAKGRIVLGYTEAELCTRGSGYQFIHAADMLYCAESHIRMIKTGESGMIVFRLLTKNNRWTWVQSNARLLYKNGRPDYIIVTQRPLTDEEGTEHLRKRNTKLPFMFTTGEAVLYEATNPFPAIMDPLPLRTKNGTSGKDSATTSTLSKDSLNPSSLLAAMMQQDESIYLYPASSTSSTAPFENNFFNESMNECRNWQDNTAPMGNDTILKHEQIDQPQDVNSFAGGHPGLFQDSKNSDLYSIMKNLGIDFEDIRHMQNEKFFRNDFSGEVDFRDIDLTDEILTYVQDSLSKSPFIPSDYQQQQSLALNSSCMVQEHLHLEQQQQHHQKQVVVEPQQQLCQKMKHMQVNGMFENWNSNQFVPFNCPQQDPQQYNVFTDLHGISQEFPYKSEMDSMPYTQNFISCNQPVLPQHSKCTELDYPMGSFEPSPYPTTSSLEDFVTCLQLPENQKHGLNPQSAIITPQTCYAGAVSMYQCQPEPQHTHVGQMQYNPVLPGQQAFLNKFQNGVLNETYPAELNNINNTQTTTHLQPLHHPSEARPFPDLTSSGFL
Chain of Aromatase (Homo sapiens) (P11511 whole entry, looked up): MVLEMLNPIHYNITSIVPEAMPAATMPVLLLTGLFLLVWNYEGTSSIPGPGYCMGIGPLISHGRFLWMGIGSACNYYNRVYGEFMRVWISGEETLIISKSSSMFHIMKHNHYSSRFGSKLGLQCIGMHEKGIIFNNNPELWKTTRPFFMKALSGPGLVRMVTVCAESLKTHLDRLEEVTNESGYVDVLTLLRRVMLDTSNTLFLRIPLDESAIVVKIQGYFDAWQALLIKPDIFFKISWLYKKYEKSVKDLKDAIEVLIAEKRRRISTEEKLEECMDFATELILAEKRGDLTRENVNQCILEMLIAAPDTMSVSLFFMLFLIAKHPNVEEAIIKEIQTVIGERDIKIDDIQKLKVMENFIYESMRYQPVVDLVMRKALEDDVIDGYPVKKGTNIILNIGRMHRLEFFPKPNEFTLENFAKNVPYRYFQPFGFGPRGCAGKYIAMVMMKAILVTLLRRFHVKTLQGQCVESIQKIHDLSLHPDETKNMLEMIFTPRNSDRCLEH
Chain of Estrogen receptor (Homo sapiens) (P03372 whole entry, looked up): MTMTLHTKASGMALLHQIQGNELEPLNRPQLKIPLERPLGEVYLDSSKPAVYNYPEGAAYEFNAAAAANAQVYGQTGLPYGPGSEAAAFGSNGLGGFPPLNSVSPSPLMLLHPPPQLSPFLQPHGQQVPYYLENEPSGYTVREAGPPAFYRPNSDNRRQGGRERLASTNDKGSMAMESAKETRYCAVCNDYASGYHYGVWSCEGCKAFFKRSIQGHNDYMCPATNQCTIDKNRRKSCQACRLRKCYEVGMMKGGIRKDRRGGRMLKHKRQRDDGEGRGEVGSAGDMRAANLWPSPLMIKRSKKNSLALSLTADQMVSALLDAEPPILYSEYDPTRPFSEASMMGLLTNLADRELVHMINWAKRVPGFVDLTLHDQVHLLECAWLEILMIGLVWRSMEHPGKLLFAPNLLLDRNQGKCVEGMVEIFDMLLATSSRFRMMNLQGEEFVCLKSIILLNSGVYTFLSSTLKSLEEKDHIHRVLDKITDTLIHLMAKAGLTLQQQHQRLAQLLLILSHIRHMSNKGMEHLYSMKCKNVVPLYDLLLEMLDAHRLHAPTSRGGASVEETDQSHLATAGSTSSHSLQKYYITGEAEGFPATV

Take `CC(C)OC=O`: the Potency result in assay [1], in assay [2], in [3], in assay [4], in [5] and in assay [6] was “inactive” each time. Further, the Potency entry (in the assay with Aromatase (Homo sapiens); in assay [7]; in assay [8]) was “inactive” each time.
In the case of `Cc1cccc([N+](=O)[O-])c1C`, the Potency result in [1], in assay [2], in assay [3], in assay [4], in assay [5] and in [6] was “inactive” each time. Besides, the Potency entry (with Aromatase (Homo sapiens); in [7]; in [8]) was “inactive” in each case.
Turning to `O=Cc1ccccc1O`, the Potency entry (in assay [1]; in [2]; in assay [4]; in [6]; in the assay with Aromatase (Homo sapiens); in assay [7]) was “inactive” throughout. In addition, the Potency result in [8] was “inactive”.
For the compound `C[C@]12CC[C@H]3[C@@H](CCC4=CC(=O)CC[C@@]43C)[C@@H]1CC[C@@H]2C(=O)CO`, the Potency result (in assay [1]; in assay [3]; in assay [4]; in assay [9]; in assay [6]; with Aromatase (Homo sapiens)) was “inactive” each time. Further, the Potency result in [7] and in [8] was “inactive” each time. Moreover, the Potency in assay [5] was 7.7 µM (active).
With `CC(CCC(=O)O)(c1ccc(O)cc1)c1ccc(O)cc1`, the Potency entry (in assay [1]; in assay [2]; in [3]; in assay [4]; in [6]; in the assay with Aromatase (Homo sapiens)) was “inactive” each time. For the same compound, the Potency entry in assay [7] and in assay [8] was “inactive” in each case. Besides, the Potency in [5] was 61.1 µM (active).
Turning to `Cc1[nH]c(=O)c(C#N)cc1-c1ccncc1`, the Potency result in assay [1], in [3], in [4], in assay [5], in assay [9] and in [6] was “inactive” throughout. The Potency entry (with Aromatase (Homo sapiens); in assay [7]; in assay [8]) was “inactive” throughout.
For the compound `O=CCCCC=O`, the Potency result in assay [1], in assay [2], in assay [3], in [4], in assay [5] and in assay [6] was “inactive” throughout. The Potency entry (with Aromatase (Homo sapiens); in assay [7]) was “inactive” throughout.
In the case of `CN(C)CCN(Cc1cccs1)c1ccccn1`, the Potency entry in assay [1], in [2], in assay [3], in [4], in assay [5] and in assay [9] was “inactive” in each case. In [6], the Potency entry was “inactive”.
As to `C=CC(C)(CCC=C(C)C)OC(C)=O` (configuration not stated), the Potency result in assay [1], in assay [2], in [3], in assay [4], in assay [5] and in assay [9] was “inactive” in each case. The Potency entry (in [6]; in the assay with Aromatase (Homo sapiens); in [7]; in assay [8]) was “inactive” in each case.
On to `O=C(/C=C/c1ccccc1)OCc1ccccc1`, for which the Potency entry in assay [1], in [2], in assay [3], in assay [4], in assay [9] and in assay [6] was “inactive” each time. In addition, the Potency entry (in the assay with Aromatase (Homo sapiens); in assay [7]; in [8]) was “inactive” throughout. Further, the Potency in assay [5] was 29.8 µM (active).
Consider `C=C(C)C(=O)OCCOC(=O)C(=C)C`, for which the Potency entry in assay [1], in assay [2], in assay [3], in [4], in assay [5] and in assay [6] was “inactive” each time. Further, the Potency result (in the assay with Aromatase (Homo sapiens); in assay [7]; in assay [8]) was “inactive” each time.
As for `O=C(c1ccccc1)c1ccc(O)cc1O`, the Potency entry was “inactive and 30.6 µM (active)” in [1]; 19.9 µM [inconclusive] (active) and 38.9 µM [inconclusive] (active) in [4]; 9.88 µM (active) and 9.69 µM (active) in [5]. For the same compound, the Potency entry (in assay [2]; in [6]; with Aromatase (Homo sapiens); in assay [7]; in assay [8]) was “inactive” in each case.
As for `c1ccncc1`, the Potency result in assay [1], in [3], in [4], in [5], in [9] and in assay [6] was “inactive” throughout. Besides, the Potency result (with Aromatase (Homo sapiens); in assay [7]; in assay [8]) was “inactive” each time.
Turning to `CCCc1c(OCCCCc2nn[nH]n2)ccc(C(C)=O)c1O`, the Potency result (in assay [1]; in assay [3]; in assay [4]; in [5]; in [6]; with Aromatase (Homo sapiens)) was “inactive” each time. For the same compound, the Potency entry in assay [7] was “inactive”.
Turning to `Cc1cc2nc3c(=O)[nH]c(=O)nc-3n(C[C@H](O)[C@H](O)[C@H](O)CO)c2cc1C`, the Potency entry in assay [1] and in [3] was “inactive” throughout.
As for `C#C[C@]1(O)CC[C@H]2[C@@H]3CCc4cc(OC)ccc4[C@H]3CC[C@@]21C`, the Potency entry in [1], in assay [3], in [9], in assay [6], in assay [7] and in [8] was “inactive” each time. For the same compound, the Potency was 19 nM [inconclusive] (active) and 30.9 nM [inconclusive] (active) in [4]; 1.5 nM (active) and 0.8 nM (active) in assay [5].
For the compound `COC(=O)CCC(=O)OC`, the Potency entry (in assay [1]; in [3]; in assay [4]; in [5]; in assay [6]; with Aromatase (Homo sapiens)) was “inactive” in each case. In addition, the Potency result in assay [7] was “inactive”.
As to `CCCCC(CC)COC(=O)c1ccc(N(C)C)cc1` (configuration not stated), the Potency result in assay [1], in assay [2], in assay [3], in [4], in assay [5] and in [9] was “inactive” in each case. Also, the Potency result (in assay [6]; with Aromatase (Homo sapiens); in assay [7]) was “inactive” in each case. In [8], the Potency result is “inactive and 27.3 µM (active)”.
As for `OCCO`, the Potency entry in assay [1], in assay [3], in assay [4], in assay [5], in assay [9] and in [6] was “inactive” throughout. Further, the Potency entry (with Aromatase (Homo sapiens); in [7]; in [8]) was “inactive” each time.
For the compound `O=C(Nc1ccc(Cl)cc1)Nc1ccc(Cl)c(Cl)c1`, the Potency entry in assay [1], in assay [4] and in assay [6] was “inactive” in each case. Moreover, the Potency is 3.47 µM [cytotoxic] (active) in assay [2]; 9.64 µM (active) and 13.7 µM (active) with Aromatase (Homo sapiens); 19.2 µM (active) and 30.6 µM (active) in assay [7]; 2.16 µM (active) and 2.73 µM (active) in assay [8].
On to `COc1ccccc1/C=C/C=O`, for which the Potency result (in [1]; in [3]; in assay [4]; in [5]; in assay [6]; with Aromatase (Homo sapiens)) was “inactive” throughout. Further, in [7], the Potency result is “inactive”.
`Oc1ccc(O)cc1`: the Potency result in [1], in assay [3], in assay [4], in assay [5], in assay [9] and in assay [6] was “inactive” each time. The Potency entry was “inactive and 60.8 µM (active)” with Aromatase (Homo sapiens); “inactive and 54.2 µM (active)” in assay [7].
On to `Cc1ccc(C)c(O)c1C`, for which the Potency entry in [1], in [3], in assay [4], in assay [5], in [9] and in assay [6] was “inactive” throughout. Also, the Potency entry (with Aromatase (Homo sapiens); in [7]; in assay [8]) was “inactive” in each case.
